According to PubChem BioAssay (Tox21):
Values joined by “and” are separate entries in the source; they are usually repeats but may differ in a detail not shown here. Equal values may be shown once. Records with an inconclusive call do not appear. More than one record can exist for a structure, and the calls need not agree. Active and inactive are the calls of the source. Unless noted, calls come from the whole dose curve; as a rule, active = well fitted curve in the direction sought with a large enough effect in the repeat runs; inconclusive = weak or mixed curves; inactive = no such curve, though single readings can be large; an effect the other way counts as inactive or inconclusive.

Key:
[1] = qHTS assay for small molecules that induce genotoxicity in human embryonic kidney cells expressing luciferase-tagged ATAD5 (AID 651632); note: nearly all actives have a fitted effect of over 15% in size; note: potency is the fitted concentration of half-maximal effect
In short: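 HEK293T cells carrying a luciferase reporter tagged to ATAD5 were exposed to compound or DMSO vehicle for 16 hr at 37C, 5% CO2. Amplite was added, and after 30 min at room temperature luciferase activity was read as a marker of ATAD5 induction.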

[2] = qHTS assay for small molecules that induce genotoxicity in human embryonic kidney cells expressing luciferase-tagged ATAD5 - cell viability (AID 651634; calls by dose curve; note: nearly all actives have a fitted effect of over 25% in size; note: potency is the fitted concentration of half-maximal effect)
In short: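 HEK293T cells expressing luciferase-tagged ATAD5 were exposed to compound or DMSO for 15.5 hr at 37C, 5% CO2. Viability was then read as live-cell protease activity by CellTiter-Fluor fluorescence after 30 min at 37C.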

[3] = qHTS assay for small molecule disruptors of the mitochondrial membrane potential - cell viability (AID 720634; calls by dose curve; note: nearly all actives have a fitted effect of over 20% in size; note: potency is the fitted concentration of half-maximal effect)
In short: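 HepG2 cells seeded overnight at 37 C, then exposed to compound or DMSO for 1 hr at 37 C, 5% CO2. m-MPI dye added, then CellTiter-Glo for 30 min at room temperature; viability read as ATP luminescence.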

[4] = qHTS assay for small molecule disruptors of the mitochondrial membrane potential (AID 720635); note: potency is the fitted concentration of half-maximal effect
In short: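 Mitochondrial membrane potential tracked with Mito-MPS dye, red aggregates (ex 540/em 590 nm) against green monomers (ex 490/em 535 nm). Compound treatment 1 hr at 37C, dye 30 min in HepG2.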

[5] = qHTS assay to test for compound auto fluorescence at 535 nm (green) in HepG2 cells (AID 720675)
[6] = qHTS assay to test for compound auto fluorescence at 460 nm (blue) in HEK293 cells (AID 720678); note: potency is the fitted concentration of half-maximal effect
In short: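 Cells were seeded and left to adhere for 4-5 hr at 37C. Compounds were then pin-transferred. After an overnight incubation at 37C under 5% CO2, intrinsic fluorescence at 405/460 nm was measured and referenced to triamterene.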

[7] = qHTS assay to test for compound auto fluorescence at 590 nm (red) in HEK293 cells (AID 720679)
In short: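 Each well held 2,000 HEK293 cells in medium containing 10% dialyzed FBS. Following 4-5 hr attachment at 37C, 23 nL test compound or DMSO was added; plates sat overnight, and red fluorescence (540/590nm) was recorded.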

[8] = qHTS assay for small molecule agonists of the p53 signaling pathway - cell viability (AID 651633; calls by dose curve; note: nearly all actives have a fitted effect of over 30% in size; note: potency is the fitted concentration of half-maximal effect)
In short: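 Viability counter-read: CellTiter-Glo luminescence (30 min, room temperature) in the same p53RE-bla plates. These plates had been exposed to compounds for 16 h at 37 C.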

[9] = qHTS assay to test for compound auto fluorescence at 590 nm (red) in HepG2 cells (AID 720674)
In short: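 Red autofluorescence (Ex/Em 540/590 nm, Rose Bengal sodium equivalents) was measured in HepG2 cells, 2,000 per well in MEM plus 10% FBS, plated overnight at 37 C. Readings were taken 1 hr after adding 23 nL compound or DMSO, at 37 C and 5% CO2.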
% is set by controls: 0 for no effect and ±100 for the full control effect; tags give direction and shape of the fitted curve or compound fluorescence and quenching.

COC(=O)CCS
inactive: Potency [1] | Potency [2] | Potency [3] | Potency [4] | outcome [5] | Potency [6] | outcome [7]

CCN(CC)CCNC(=O)COc1ccc(OC)cc1
inactive: Potency [1] | Potency [8] | Potency [3] | Potency [4] | outcome [9] | outcome [5] | outcome [7]

CCOC(=O)OC(C)OC(=O)[C@@H]1N2C(=O)[C@@H](NC(=O)[C@H](N)c3ccccc3)[C@H]2SC1(C)C (some centres not stated)
inactive: Potency [1] | Potency [2] | Potency [3] | fluorescence, relative to Rose Bengal [9] -0.696% [at 18.6 µM] | fluorescence, % of fluorescein control [5] 0.0265% [at 18.6 µM] | fluorescence, % of triamterene [6] 0.659% [at 18.6 µM] | fluorescence, % of fluorescent control [7] 0.375% [at 18.6 µM]

Oc1c(I)cc(I)c2cccnc12
inactive: Potency [1] | Potency [2] | Potency [3] | outcome [9] | outcome [5] | Potency [6] | outcome [7]

CCOc1ccc(Cc2nccc3cc(OCC)c(OCC)cc23)cc1OCC
inactive: Potency [1] | Potency [8] | Potency [3] | fluorescence, % of fluorescein control [5] 0.127% [at 18.6 µM] | fluorescence, % of triamterene [6] -0.0249% [at 18.6 µM] | fluorescence, % of fluorescent control [7] 0.0124% [at 18.6 µM]

O=[N+]([O-])c1cc(C2CCCCC2)c(O)c([N+](=O)[O-])c1
active: Potency [2] 19.3 µM | Potency [3] 0.343 µM | Potency [4] 0.153 µM
inactive: Potency [1] | outcome [5] | Potency [6] | outcome [7]

COc1cc(C(=O)NC2CCN(C)CC2)ccc1Nc1ncc2c(n1)N(C1CCCC1)CC(F)(F)C(=O)N2C
active: Potency [1] 1.58 µM | Potency [8] 44.5 µM | Potency [2] 79.1 µM | Potency [4] 44.5 µM
inactive: outcome [9] | outcome [5] | Potency [6] | outcome [7]

CCOC(=O)c1ccc(C#Cc2ccc3c(c2)C(C)(C)CCS3)nc1
inactive: Potency [1] | Potency [8] | Potency [2] | outcome [9] | outcome [5]
active: Potency [4] 29.8 µM

O=C(Nc1cccc2c(=O)cc(-c3nn[nH]n3)oc12)c1ccc(OCCCCc2ccccc2)cc1
inactive: Potency [1] | Potency [8] | Potency [3] | outcome [9] | outcome [5] | Potency [6] | outcome [7]

Nc1nnc(-c2ccc([N+](=O)[O-])o2)o1
active: Potency [4] 61.1 µM
inactive: Potency [1] | Potency [2] | Potency [3] | outcome [9] | outcome [5] | Potency [6] | outcome [7]

O=C(O)CCCCCCCCCCCBr
inactive: Potency [1] | Potency [2] | Potency [3] | outcome [9] | outcome [5] | Potency [6] | outcome [7]

CN1C(=O)OC(C)(C)C1=O
inactive: Potency [1] | Potency [2] | Potency [3] | outcome [9] | outcome [5] | Potency [6] | outcome [7]

CCCC(C(=O)OCCN(CC)CC)(c1ccccc1)c1ccccc1
inactive: Potency [1] | Potency [8] | Potency [3] | outcome [5] | Potency [6]

C[C@@H](CN(C)C)CN1c2ccccc2Sc2ccccc21
inactive: Potency [1] | Potency [8] | Potency [3] | fluorescence, relative to Rose Bengal [9] 0.322% [at 18.6 µM] | fluorescence, % of fluorescein control [5] 0.0297% [at 18.6 µM] | fluorescence, % of triamterene [6] -0.151% [at 18.6 µM] | fluorescence, % of fluorescent control [7] -0.0905% [at 18.6 µM]

CCCCCC#CC(=O)OC
inactive: Potency [1] | Potency [8] | Potency [3] | Potency [4] | outcome [9] | outcome [5] | Potency [6]

COC(=O)C1=C(C)NC(C)=C(C(=O)O[C@@H]2CCCN(Cc3ccccc3)C2)[C@@H]1c1cccc([N+](=O)[O-])c1
inactive: Potency [1] | Potency [8] | outcome [5] | Potency [6]
active: Potency [4] 13.3 µM

CC1(CN2CCC(n3c(=O)[nH]c4ccccc43)CC2)OCc2ccccc2-n2cccc21 (configuration not stated)
active: Potency [8] 29.8 µM | Potency [4] 29.8 µM
inactive: Potency [1] | Potency [3] | outcome [9] | outcome [5] | Potency [6] | outcome [7]

CCC(=O)C1CC(C(C)C)CC=C1C (configuration not stated)
inactive: Potency [1] | Potency [8] | Potency [3] | Potency [4] | outcome [9] | outcome [5] | Potency [6] | outcome [7]

C[C@]1(Cn2ccnn2)[C@H](C(=O)O)N2C(=O)C[C@H]2S1(=O)=O
inactive: Potency [1] | Potency [8] | Potency [3] | outcome [9] | outcome [5] | Potency [6] | outcome [7]

C[C@]12CC[C@@H]3c4ccc(O)cc4CC[C@H]3[C@@H]1CC[C@@H]2OC(=O)CCC1CCCC1
active: Potency [4] 17.2 µM
inactive and 61.1 µM (active): Potency [3]
inactive: Potency [1] | Potency [8] | outcome [9] | outcome [5] | Potency [6] | outcome [7]

C/C=C/C=C/C=O
inactive: Potency [1] | Potency [2] | Potency [3] | Potency [4] | outcome [9] | outcome [5] | Potency [6] | outcome [7]

Nc1cccc2c1CN(C1CCC(=O)NC1=O)C2=O (configuration not stated)
inactive: Potency [1] | Potency [2] | Potency [3] | Potency [4] | outcome [5] | Potency [6]

Cc1cc(=O)c2c(O)c3c(O)cc(=O)c4c3c3c(cc(O)c1c23)C(C)(C)C=4O
active: Potency [8] 1.06 µM | Potency [2] 2.66 µM | Potency [4] 0.473 µM
inactive: Potency [1] | outcome [9] | Potency [6]

COc1ccccc1NC(=O)c1cc2ccccc2cc1O
active: Potency [3] 7.7 µM | Potency [6] 39.8 µM [fluorescent]
inactive: Potency [1] | Potency [2] | outcome [9] | outcome [5] | outcome [7]

CCOC(=O)C1=C(C)NC(C)=C(C(=O)OC)C1c1cccc(Cl)c1Cl (configuration not stated)
inactive: Potency [1] | Potency [8] | Potency [2] | outcome [9] | outcome [5] | Potency [6]
active: Potency [4] 19.7 µM

CC(C)c1nc(CN(C)C(=O)N[C@H](C(=O)N[C@@H](Cc2ccccc2)C[C@H](O)[C@H](Cc2ccccc2)NC(=O)OCc2cncs2)C(C)C)cs1
inactive: Potency [1] | Potency [8] | Potency [3] | outcome [9] | outcome [5] | Potency [6] | outcome [7]

CCCCCCCC/C=C\CCCCCCCCO
inactive: Potency [1] | Potency [8] | Potency [3] | Potency [4] | outcome [9] | outcome [5] | Potency [6] | outcome [7]

CN1C[C@H](C(=O)N[C@]2(C)O[C@@]3(O)[C@@H]4CCCN4C(=O)[C@H](Cc4ccccc4)N3C2=O)C[C@@H]2c3cccc4[nH]cc(c34)C[C@H]21
inactive: Potency [1] | Potency [8] | Potency [3] | outcome [5] | Potency [6] | outcome [7]

Oc1cccc(Nc2ccccc2)c1
active: Potency [4] 25.4 µM
inactive: Potency [1] | Potency [8] | Potency [3] | outcome [9] | outcome [5] | Potency [6] | outcome [7]

O=[N+]([O-])c1ccc(O/N=C/c2cc(Br)c(O)c(Br)c2)c([N+](=O)[O-])c1
active: Potency [2] 24.2 µM | Potency [3] 12.1 µM | Potency [4] 0.859 µM
inactive: Potency [1] | outcome [9] | outcome [5] | Potency [6] | outcome [7]

O=C1c2ccccc2C(=O)C1c1nc2ccccc2c(Br)c1O
active: Potency [4] 21.7 µM
inactive: Potency [8] | Potency [2] | Potency [3] | outcome [9] | outcome [5] | Potency [6]
